Source: PubChem (National Center for Advancing Translational Sciences (NCATS))
Only some compounds are listed: those with a hit (about 1.2% of all), similar ones and a draw of the others.
TrxR1 substrate – qHTS Assay for Substrates of Mammalian Selenoprotein Thioredoxin Reductase 1 (TrxR1): qHTS; Thioredoxin reductase 1, cytoplasmic (Rattus norvegicus), O89049; purified TrxR1 substrate turnover, NADPH consumption readout; Potency, µM (doses to about 114 µM), for inactives: at the top dose activity change, negative = substrate turnover; 390,000 compounds, 0.01% hits; note: nearly all actives have a fitted effect of over 50% in size
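Rat TrxR1, dispensed at 90 nM, was prereduced with 400 uM NADPH (final) for 5 min at ~22 deg C, then incubated with compound 15 min before 400 uM selenite. A first-read NADPH fluorescence drop versus no-compound background flagged substrates.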
GALK inhibitor – qHTS Assay for Inhibitors of Human Galactokinase (GALK). Potency, µM (highest dose often 57.5 µM), inactives show at the top dose activity change, negative = inhibition, actives largely listed as inhibitors. Purified GALK, Kinase-Glo residual ATP luminescence. AID 1868, 2009. 270,000 compounds, 0.007% hits. P51570
Target sequence (P51570 whole entry, looked up): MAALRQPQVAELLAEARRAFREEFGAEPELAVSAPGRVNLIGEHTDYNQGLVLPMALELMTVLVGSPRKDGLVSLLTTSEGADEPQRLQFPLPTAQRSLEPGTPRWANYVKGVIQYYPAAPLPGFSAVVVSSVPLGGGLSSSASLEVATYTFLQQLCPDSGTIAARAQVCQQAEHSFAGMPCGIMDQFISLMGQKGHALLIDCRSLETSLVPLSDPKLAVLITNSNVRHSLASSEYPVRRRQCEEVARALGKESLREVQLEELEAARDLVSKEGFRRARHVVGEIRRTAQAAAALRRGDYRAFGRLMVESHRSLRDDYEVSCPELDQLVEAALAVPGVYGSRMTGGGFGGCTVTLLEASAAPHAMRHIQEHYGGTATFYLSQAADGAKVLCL
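ATP-depletion format; final 35 uM ATP, 100 uM D-galactose, 5 nM enzyme; pH 8.0 HEPES/Mg2+ buffer; 60 min RT; luminescence read 10 min after detection reagent.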
NPSR antag – qHTS Assay for Antagonists of the Neuropeptide S Receptor: cAMP Signal Transduction. Q6W5P4. CHO-NPSR cells, cAMP TR-FRET, antagonist mode. Potency, µM (titrated, usually from 38.3 µM), for the others: at the top dose activity change, negative = inhibition, hits mostly inhibitors. 220,000 compounds, 1% hits; note: nearly all actives have a fitted effect of over 50% in size
TrxR1 inh – qHTS Assay for Inhibitors of Mammalian Selenoprotein Thioredoxin Reductase 1 (TrxR1): qHTS | recombinant rTrxR1, NADPH fluorescence consumption, selenite substrate | Thioredoxin reductase 1, cytoplasmic (Rattus norvegicus), O89049 | Potency, µM (top dose mostly 114 µM), for inactives: top-dose activity change, negative = inhibition, most hits filed as inhibitors | 390,000 compounds, 1% hits; note: nearly all actives have a fitted effect of over 65% in size
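Rat TrxR1 (90 nM in the dispensed reagent) was pre-reduced with 400 uM NADPH for 5 min at room temperature, then incubated with compound for 15 min. After 400 uM selenite was added, NADPH fluorescence (Ex 340/Em 450 nm) was followed for 8 min.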
Active calls of the source: *; ? = inconclusive; . = not tested or not shown; [ ] = remark or other dose. Calls come from the whole dose curve; as a rule, active = well fitted curve in the direction sought with a large enough effect; inconclusive = small, poorly fitted or top-dose-only effect, or another doubt; inactive = no such curve, though single readings can be large; an effect the other way counts as inactive or inconclusive. % is set by controls: 0 for no effect and ±100 for the full control effect; potency is the fitted concentration of half-maximal effect.

SMILES	TrxR1 substrate	GALK inhibitor	NPSR antag	TrxR1 inh
Cc1cc(OCC(=O)Nn2cnnc2)c(C)cc1Br	-9%	0%	1%[46.1 µM]	14µM*
COC(=O)c1sc(N)c(C(=O)OC)c1Cn1ncc(Cl)c(Cl)c1=O	1%[57.1 µM]	-1%	.	2.5µM*
O=C(NC(=S)Nc1ccc2c(c1)OCCO2)c1ccccc1	0%	-3%	-13%[46.1 µM]	7.1µM*
Nc1ncn(C(=S)Nc2ccccc2)n1	-6%	.	.	16µM*
COc1ccc(CNC(=O)CN2C(=O)CC(c3ccc(C)c(C)c3)=Nc3ccccc32)cc1	2%[57.1 µM]	.	.	13%[57.1 µM]
CC(C)ON([C@@H](C(=O)NO)C(C)C)S(=O)(=O)c1ccc(-c2ccccc2)cc1	-5%[57.1 µM]	.	.	0%[57.1 µM]
COc1ccc(C2=NN(c3ccccc3)C(=O)/C2=C\c2ccc(O)c(OC)c2)cc1	-6%	3%	22%	?
Cc1ccc(-c2nc3ncccn3c2Nc2ccc3c(c2)OCCO3)o1	1%	-2%	-26%[46.1 µM]	40µM*
CCN(CC)CCCNC(=O)/C=C/C(=O)O	19%[57.1 µM]	0%	-27%	2.8µM*
O=C(c1ccc(Cl)cc1)N(Cc1ccco1)Cc1ccco1	-8%	.	.	-1%
Cc1ccccc1CN1C(=O)c2ccccc2Sc2ccc(C(=O)NC3CCCC3)cc21	-2%[57.1 µM]	.	.	17%[57.1 µM]
O=C(O)COc1ccc2c(c1)O/C(=C\c1cccs1)C2=O	-14%	.	-9%	-14%
CSC(SC)=C(C#N)C(=O)c1ccccc1	4%[57.1 µM]	.	?	18µM*
COC(=O)CCC/C=C1/SCC(NC(=O)c2ccccc2)C1=O (stereo unspecified)	4%	1%	0%[46.1 µM]	25µM*
Cc1c(NC(=O)c2ccc(Br)o2)cccc1-c1nc2ccccc2o1	-1%	.	.	10%
COc1ccccc1NS(=O)(=O)c1cccc(C(=O)N/N=C/c2ccc([N+](=O)[O-])o2)c1	-10%	.	.	40µM*
CCCCN(CCCC)c1ccc(C=Nc2ccc(/C=C/c3ccnc4ccccc34)cc2)cc1C	-12%	.	.	-12%
Cc1ccc(-n2ncc3c(N4CCN(CCO)CC4)ncnc32)cc1Cl	-3%[57.1 µM]	.	.	-18%[57.1 µM]
CN(C)c1ccc(/C=[N+]2\C(=O)CC(=O)NC2=O)cc1	7%	.	.	-6%
COc1ccc2c(c1)CCc1c(C(=O)N3CCOCC3)noc1-2	-2%	1%	-7%[46.1 µM]	20µM*
CN1C=C/C(=C\c2cc[n+](C)c3ccccc23)c2ccccc21	-1%	0%	13µM*	21%
Cc1cccc(NCc2ccc(O)c3ncccc23)c1C	10%[57.1 µM]	-1%	-17%	?
COc1cccc(CCc2nnc(CCC(=O)NCCc3cccc(C)n3)o2)c1	1%[57.1 µM]	-2%	-13%	8%[57.1 µM]
CCOC(=O)c1c(CSc2ccccc2)n(C)c2ccc(O)c(CN3CCOCC3)c12	6%[57.1 µM]	8%	7.9µM*	12%[57.1 µM]
CCSc1ncc(Cl)c(C(=O)Nc2ccccc2OC)n1	4%	-7%	.	23%
SMILES	TrxR1 substrate	GALK inhibitor	NPSR antag	TrxR1 inh
CCCCCc1nn2cc(-c3ccccc3)nc2s1	0%	.	.	15%
CCC(=O)Nc1sc2c(c1C(=O)Nc1cccc(C)c1)CCCC2	0%[57.1 µM]	.	.	7%[57.1 µM]
Cc1cc2c(cc1C)N(C(=O)CCl)CCN2C(=O)CCl	2%[57.1 µM]	.	.	1.1µM*
CCOc1ccc(-c2nnc(SCC(=O)Nc3cccc(C#N)c3)o2)cc1	-7%	.	.	35µM*
CCCCCCC(=O)N(O)C1CC(=O)N(Cc2ccccc2)C1=O (stereo unspecified)	-3%	0%	-10%[46.1 µM]	5%
CCOc1ccc(NC(=O)CN(c2ccc(C)cc2)S(=O)(=O)c2cccs2)cc1	6%	.	.	16%
O=C1NC(=O)/C(=C/c2ccco2)N1	-20%	.	.	-23%
CCN1C(=O)C2(C(C(=O)c3cc4ccccc4o3)=C(O)C(=O)N2CCCN2CCOCC2)c2ccccc21 (stereo unspecified)	-15%	-2%	7.9µM*	-3%[57.1 µM]
CCC(C)NC(=O)CSc1nc(-c2ccc(F)cc2)cc(C(F)(F)F)n1 (stereo unspecified)	7%	.	.	34%
COc1ccc(-c2cc(-c3ccccc3)c(C#N)c(=S)[nH]2)cc1	-3%	-2%	13µM*	?
CCc1nnc(NC(=O)c2nc(S(=O)(=O)Cc3ccccc3)ncc2Cl)s1	1%	3%	.	45µM*
CN1C(=O)C(C)(C)c2cc(S(=O)(=O)N3CCC(C(=O)NCc4ccccc4Cl)CC3)ccc21	-1%	.	.	11%
COCCn1c(C)cc(O)c(C(c2ccccc2)N2CCN(CCO)CC2)c1=O (stereo unspecified)	6%[57.1 µM]	.	.	?
CCOc1ccc(C(=O)Nc2cccc(-c3nc4cc(Cl)cc(Cl)c4o3)c2)cc1	4%	.	.	18%
CC(CC(=O)N1CCN(C(=O)c2ccccc2)CC1)c1ccccc1 (stereo unspecified)	10%[57.1 µM]	4%	.	18%
Cc1oc2c(c1C(=O)NCc1cccc(Br)c1)C1=NCCN1C=N2	7%[57.1 µM]	.	.	14%[57.1 µM]
CN(C)S(=O)(=O)c1cccc(NC(=S)Nc2cc(Cl)cc(Cl)c2)c1	-8%	0%	?	20µM*
Brc1ccc(-c2nc3ccccc3s2)s1	5%	7%	13µM*	-8%
CSc1nc(O)c(C(c2ccc(F)cc2)c2c(O)nc(SC)[nH]c2=O)c(=O)[nH]1	4%	.	.	?
COc1cccc(N2CCN(C(=O)Cn3ncc4c3-c3ccccc3OC4)CC2)c1	-3%	.	.	8%
O=C(CCN1CCCCCC1)c1ccccc1	10%[11.4 µM]	-5%	-4%[46.1 µM]	0.89µM*
O=C(Nc1nc(-c2cc3ccccc3o2)cs1)c1ccc(S(=O)(=O)N2CCCC2)cc1	11%	1%	-17%	79µM*
Cc1ccccc1OCC(=O)NCC(=O)OCC(=O)c1ccc2c(c1)CCCC2	-2%	.	.	31%[0.0914 µM]
CCOC(=O)c1ccc(S(=O)(=O)N2CCN(C(=O)c3cccc(S(=O)(=O)N4CC(C)OC(C)C4)c3)CC2)cc1 (stereo unspecified)	-5%	.	.	11%
Cc1cc(C)cc(-n2ccnc2SCC(=O)Nc2ccc(C)c(Cl)c2)c1	1%[57.1 µM]	.	.	22%[57.1 µM]
COc1cccc(CN2CCNC(=O)C2CC(=O)O)c1OC (stereo unspecified)	-1%	-1%	2%[46.1 µM]	?
O=C1/C(=C/N(C(=O)c2ccco2)c2ccc(Br)cc2)Sc2ccccc21	-4%	3%	-40%	14µM*
C/C=C\C=C/C(=O)Nc1cccc(C2=NOC3(C2)C[C@H](C(N)=O)N(C(=O)CC)C3)c1 (stereo partly specified)	-3%[57.1 µM]	-2%	35%	14µM*
CCOC(=O)c1sc(=NC(=O)c2cccs2)n(C)c1C	1%[57.1 µM]	12%	3.2µM*	-2%[57.1 µM]
O=C(O)c1cc(/C=C/C(=O)c2cc(F)ccc2O)c2c(c1)COCO2	-11%	.	-32%	45µM*
